# Source: PubChem BioAssay
# Several values for one entry are separate records, joined by “and”; a condition that tells them apart may be missing. Equal entries are not always repeated. Records with an inconclusive call do not appear. Activity calls are given as the source filed them. Unless noted, no rule for the calls is given here.
# Assays:
# [1] = rapamycin-like changes in RPL19A-GFP expression – cell-based, S. cerevisiae, multiplex flow cytometry, primary screen (AID 1862; in the data active = percent of DMSO control GFP below about 86%;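 also: lower values mimic rapamycin by blocking the RPL19A rise seen in DMSO cells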); details: S. cerevisiae RPL19A-GFP strain, flow cytometry fluorescence, 3 h; at 10 µM; stronger effect = lower value
# [2] = TOR pathway GLN3 branch reporter MEP2-GFP changes – S. cerevisiae, multiplex flow cytometry, primary screen (AID 1867;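 active = GFP response, as percent of the DMSO control, above the screen-wide mean plus 3 SD, about 139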;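 also: median GFP channel fluorescence of barcode-gated MEP2-GFP cells measured by flow cytometry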); details: S. cerevisiae MEP2-GFP strain, 3 h, at 10 µM, stronger effect = higher value
# [3] = TOR pathway RTG branch CIT2 reporter changes – S. cerevisiae, GFP fusion, multiplex flow cytometry, primary screen (AID 1870;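 active = percent response above a set limit, the screen-wide mean plus 3 SD, cut at about 130% in these data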;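 also: barcoded CIT2-GFP strain pooled with four other GFP strains with rapamycin as positive control; median GFP fluorescence per well over plate mean of DMSO wells so 100% = DMSO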); details: S. cerevisiae CIT2-GFP expression, 3 h, at 10 µM, stronger effect = higher value
# [4] = TOR pathway LAP4-GFP level changes – S. cerevisiae, multiplex flow cytometry, primary screen (AID 1873;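 active = GFP signal, as percent of the solvent control, above the screen mean plus 3 SD, about 149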); details: S. cerevisiae LAP4-GFP expression, 3 h, at 10 µM, stronger effect = higher value
# [5] = yeast AGP1-GFP level changes, GLN3 branch – cell-based, multiplex flow cytometry, S. cerevisiae, primary screen (AID 1887;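 active = GFP signal above the screen-wide mean plus 3 SD, that is over about 124.5% of the solvent control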;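 also: AGP1-GFP fusion strain of S. cerevisiae within a five-strain barcoded multiplex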); details: 3 h, at 10 µM, stronger effect = higher value
# [6] = reduced mouse 2C T cell binding to pMHC/ICAM-1 vesicles – MLPCN validation set, flow cytometry, LFA-1/ICAM-1 modulator project, pilot screen (AID 2523;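 active = response below a set limit, under 55% cells CD8-positive and vesicle-bound, and CD8 cells' 90th-percentile brightness under 279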;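 as to vesicle binding response: mean PE anti-B7-1 fluorescence of CD8+ cells relative to row control; 100% = QL9-loaded vesicles with DMSO vehicle in the same plate row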); details: 2C mouse CD8+ T cells, at 7 µM, stronger effect = lower value; double positive events: measured here: CD8+/vesicle+ event percentage
# [7] = biological target: Integrin beta-1 (Homo sapiens) + Integrin alpha-4 (Homo sapiens) (UniProt P13612+P05556); assay: alpha4beta1 integrin LIBS antibody binding reduction – U937 cells, HUTS-21 mAb, flow cytometry, validation set, VLA-4 allosteric modulator project, pilot screen (AID 2674;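 active = inhibition above 50%, about 3 SD of the validation set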;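 also: antibody binding induced by the VLA-4 ligand LDV present at three times its Kd; 0% = LDV ligand with antibody and no compound and 100% = antibody without LDV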); details: HUTS-21 LIBS mAb binding, at 6.7 µM, stronger effect = higher value
# [8] = calorie-restriction mimetic ROS inhibitors, yeast – validation compound set, pilot screen (AID 2706;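 active = superoxide response below 65% of plate, a cut near 3 SD across the whole screen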;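 also: yeast exposed to compound for one week at 30 degrees C before staining; 100% = mean of all compound wells on the same plate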); details: S. cerevisiae aging, superoxide DHE fluorescence; at 10 µM; stronger effect = lower value
# [9] = biological target: Beta-adrenergic receptor kinase 1 (Homo sapiens) (UniProt P25098); assay: GRK2 binders displacing RNA aptamer, biochemical, validation, human GRK2, bead flow cytometry (AID 488806;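 active = aptamer binding inhibition above 30%, about 3 SD of noise from non-fluorescent compounds; inactive = inhibition at or below 30%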); details: bead-bound GRK2, FAM-aptamer displacement, at 10 µM, stronger effect = higher value
# [10] = biological target: Beta-2 adrenergic receptor (Homo sapiens) (UniProt P07550); assay: agonist-induced loss of surface beta2AR – cell-based, FAP fluorogen, flow cytometry, validation set, pilot screen (AID 504459;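 active = percent response above 42, roughly 3 SD of non-fluorescent test compounds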;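 also: agonist-driven loss of surface beta2AR via internalization measured by FAP dye flow cytometry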); details: Am2.2-beta2AR cells, at 10 µM, stronger effect = higher value
# [11] = biological target: AP-2 complex subunit beta (Homo sapiens) (UniProt P63010); assay: beta-arrestin/AP2 interaction blockers – biochemical, validation set, GST-AP2 beads, flow cytometry, pilot screen (AID 504541;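 active = inhibition above 54%, about 3 SD of non-fluorescent compounds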;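 also: AP2 carries R879A mutation and is captured from E. coli lysate; bead-bound FITC arrestin peptide fluorescence measuring arrestin peptide binding to AP2; 0% = DMSO wells and 100% = excess unlabeled arrestin peptide control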); details: FITC arrestin peptide, at 10 µM, stronger effect = higher value
# [12] = cytosolic pH regulators acting via V-ATPase – S. cerevisiae, pHLuorin, HTS validation (AID 504600; in the data active = response above about 15%;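 also: plate controls were DMSO for no effect and reference compound for full effect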); details: V-ATPase proton transport, at 10 µM, stronger effect = higher value
# [13] = test system: anti-desmoglein-3 scFv antibody binding to human DSG3; assay: blockers of pathogenic pemphigus antibody–desmoglein-3 binding – biochemical, validation compound set, bead-based, flow cytometry, pilot screen (AID 588368;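 active = binding below the plate cutoff, the plate median minus 3 SD, with a reading above zero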;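 also: signal is the median channel fluorescence of bead-bound GFP antibody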); details: Protein G beads, DSG3-Fc, scFv-GFP binding, at 10 µM, stronger effect = lower value
# [14] = test system: Botulinum neurotoxin type F light chain protease (Clostridium botulinum); assay: Clostridium botulinum type F light chain protease inhibitors, microsphere substrate cleavage, validation (AID 588459); details: multiplex microsphere protease substrate cleavage assay, flow cytometry; at 10 µM; stronger effect = higher value
# [15] = biological target: Botulinum neurotoxin type A (Clostridium botulinum) (UniProt P0DPI0); assay: BoNT/A light chain protease inhibitors, biochemical, multiplex microsphere flow cytometry, validation set (AID 588460); details: at 10 µM, stronger effect = higher value
# [16] = biological target: Lethal factor (Bacillus anthracis) (UniProt P15917); assay: Bacillus anthracis lethal factor inhibition, microsphere flow cytometry protease assay, validation at 10 µM (AID 588461); details: multiplex microsphere protease cleavage assay, stronger effect = higher value
# [17] = Nile Red efflux blockade in pump-expressing yeast – validation compound set, multiplex, phenotypic, pilot screen (AID 588506;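 active = efflux inhibition above 0.42, the validation set average plus 4 SD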;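 also: Nile Red retained in cells so higher fluorescence means more efflux inhibition; 0 = negative control wells and 1 = enniatin B 25 µM full block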); details: S. cerevisiae pump-expressing triplex, Nile Red efflux flow cytometry; at 10 µM; stronger effect = higher value
# [18] = biological target: ATP-binding cassette sub-family B member 6 (Homo sapiens) (UniProt Q9NP58); assay: blockers of ABCB6-driven porphyrin uptake – K562-ABCB6 cells, flow cytometry, validation set, pilot screen (AID 588550;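 active = inhibition above the screen-wide mean plus 3 SD, about 51%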;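 also: 0% = DMSO wells and 100% = benzethonium chloride 70 µM positive control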); details: K562-ABCB6 porphyrin accumulation, 1 h, at 10 µM, stronger effect = higher value
# [19] = AML differentiation inducers, ER-HoxA9 marrow cells – cell-based, GFP/MAC1 double positive, flow cytometry, validation set, primary screen (AID 588685;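 active = differentiation response of at least 50%, scaled between solvent and reference control, from cells with both markers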;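 also: compound exposure lasts four days before antibody staining and flow analysis; 0% = DMSO wells and 100% = 5 µM fulvestrant positive control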); details: stronger effect = higher value
# [20] = biological target: GTPase HRas (Homo sapiens) (UniProt P01112); assay: Ras wt fluorescent GTP loading blockade – biochemical, wildtype, multiplex bead flow cytometry, dose response (AID 1335;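 active = fitted half-maximal concentration within 10 nM to 100 µM, steepness 0.5 to 2, significant signal drop, low assay interference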); details: bead-based flow cytometry, Bodipy-GTP binding to GST-Ras; at 100 µM (top of the series)
# Chain of GTPase HRas (Homo sapiens) (P01112 whole entry, looked up): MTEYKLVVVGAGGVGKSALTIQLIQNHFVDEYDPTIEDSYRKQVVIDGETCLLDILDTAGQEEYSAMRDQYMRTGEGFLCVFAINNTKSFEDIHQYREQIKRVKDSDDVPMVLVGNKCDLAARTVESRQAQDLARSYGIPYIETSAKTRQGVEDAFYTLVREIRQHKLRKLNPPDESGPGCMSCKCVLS
# Chain of AP-2 complex subunit beta (Homo sapiens) (P63010 whole entry, looked up, one chain of several): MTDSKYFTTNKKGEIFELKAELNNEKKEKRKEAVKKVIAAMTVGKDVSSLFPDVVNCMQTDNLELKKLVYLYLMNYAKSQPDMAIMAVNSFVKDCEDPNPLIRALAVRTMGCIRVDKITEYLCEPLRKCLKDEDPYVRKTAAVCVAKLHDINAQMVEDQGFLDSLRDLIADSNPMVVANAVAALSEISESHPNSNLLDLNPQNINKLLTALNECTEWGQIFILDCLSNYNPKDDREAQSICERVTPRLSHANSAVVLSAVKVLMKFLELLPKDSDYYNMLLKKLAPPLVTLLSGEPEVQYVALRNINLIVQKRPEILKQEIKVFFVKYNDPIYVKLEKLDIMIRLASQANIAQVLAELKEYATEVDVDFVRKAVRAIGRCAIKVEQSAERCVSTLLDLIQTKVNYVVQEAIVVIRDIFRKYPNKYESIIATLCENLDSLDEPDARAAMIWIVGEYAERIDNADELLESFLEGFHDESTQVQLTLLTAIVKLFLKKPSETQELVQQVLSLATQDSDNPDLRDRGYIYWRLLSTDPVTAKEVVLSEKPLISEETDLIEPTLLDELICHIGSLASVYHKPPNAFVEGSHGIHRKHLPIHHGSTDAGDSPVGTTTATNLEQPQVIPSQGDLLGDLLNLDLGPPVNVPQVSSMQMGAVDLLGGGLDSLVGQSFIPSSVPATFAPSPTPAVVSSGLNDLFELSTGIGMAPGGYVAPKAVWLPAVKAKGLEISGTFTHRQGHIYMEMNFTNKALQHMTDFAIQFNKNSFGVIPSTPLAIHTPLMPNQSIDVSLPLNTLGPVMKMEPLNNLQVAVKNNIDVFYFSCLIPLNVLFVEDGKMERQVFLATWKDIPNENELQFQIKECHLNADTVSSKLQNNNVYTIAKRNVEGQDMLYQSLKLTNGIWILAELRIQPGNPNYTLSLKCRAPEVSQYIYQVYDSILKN
# Chain of Lethal factor (Bacillus anthracis) (P15917 whole entry, looked up): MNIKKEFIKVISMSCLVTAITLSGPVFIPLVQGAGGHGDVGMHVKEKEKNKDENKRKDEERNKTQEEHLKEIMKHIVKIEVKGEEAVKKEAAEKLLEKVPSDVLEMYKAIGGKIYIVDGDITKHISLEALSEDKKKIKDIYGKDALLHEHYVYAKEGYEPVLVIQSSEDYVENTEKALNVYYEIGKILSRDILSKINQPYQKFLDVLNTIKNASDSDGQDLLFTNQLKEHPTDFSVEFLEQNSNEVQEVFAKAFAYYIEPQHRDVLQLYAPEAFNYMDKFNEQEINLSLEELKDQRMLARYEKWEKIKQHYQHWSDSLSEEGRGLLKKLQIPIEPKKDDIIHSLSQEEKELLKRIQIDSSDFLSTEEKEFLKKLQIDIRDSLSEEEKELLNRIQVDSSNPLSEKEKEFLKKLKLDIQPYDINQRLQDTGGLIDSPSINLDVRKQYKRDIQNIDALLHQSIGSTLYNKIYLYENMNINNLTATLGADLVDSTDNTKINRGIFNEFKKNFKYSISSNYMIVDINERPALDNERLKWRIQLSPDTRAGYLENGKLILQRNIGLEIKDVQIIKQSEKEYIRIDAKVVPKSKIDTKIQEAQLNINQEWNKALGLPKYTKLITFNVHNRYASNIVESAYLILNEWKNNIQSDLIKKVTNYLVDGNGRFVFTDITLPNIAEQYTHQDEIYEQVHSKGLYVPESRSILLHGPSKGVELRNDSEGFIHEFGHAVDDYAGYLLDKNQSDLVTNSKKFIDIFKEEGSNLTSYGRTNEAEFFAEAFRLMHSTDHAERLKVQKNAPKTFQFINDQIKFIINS
# Chain of Botulinum neurotoxin type A (Clostridium botulinum) (P0DPI0 whole entry, looked up): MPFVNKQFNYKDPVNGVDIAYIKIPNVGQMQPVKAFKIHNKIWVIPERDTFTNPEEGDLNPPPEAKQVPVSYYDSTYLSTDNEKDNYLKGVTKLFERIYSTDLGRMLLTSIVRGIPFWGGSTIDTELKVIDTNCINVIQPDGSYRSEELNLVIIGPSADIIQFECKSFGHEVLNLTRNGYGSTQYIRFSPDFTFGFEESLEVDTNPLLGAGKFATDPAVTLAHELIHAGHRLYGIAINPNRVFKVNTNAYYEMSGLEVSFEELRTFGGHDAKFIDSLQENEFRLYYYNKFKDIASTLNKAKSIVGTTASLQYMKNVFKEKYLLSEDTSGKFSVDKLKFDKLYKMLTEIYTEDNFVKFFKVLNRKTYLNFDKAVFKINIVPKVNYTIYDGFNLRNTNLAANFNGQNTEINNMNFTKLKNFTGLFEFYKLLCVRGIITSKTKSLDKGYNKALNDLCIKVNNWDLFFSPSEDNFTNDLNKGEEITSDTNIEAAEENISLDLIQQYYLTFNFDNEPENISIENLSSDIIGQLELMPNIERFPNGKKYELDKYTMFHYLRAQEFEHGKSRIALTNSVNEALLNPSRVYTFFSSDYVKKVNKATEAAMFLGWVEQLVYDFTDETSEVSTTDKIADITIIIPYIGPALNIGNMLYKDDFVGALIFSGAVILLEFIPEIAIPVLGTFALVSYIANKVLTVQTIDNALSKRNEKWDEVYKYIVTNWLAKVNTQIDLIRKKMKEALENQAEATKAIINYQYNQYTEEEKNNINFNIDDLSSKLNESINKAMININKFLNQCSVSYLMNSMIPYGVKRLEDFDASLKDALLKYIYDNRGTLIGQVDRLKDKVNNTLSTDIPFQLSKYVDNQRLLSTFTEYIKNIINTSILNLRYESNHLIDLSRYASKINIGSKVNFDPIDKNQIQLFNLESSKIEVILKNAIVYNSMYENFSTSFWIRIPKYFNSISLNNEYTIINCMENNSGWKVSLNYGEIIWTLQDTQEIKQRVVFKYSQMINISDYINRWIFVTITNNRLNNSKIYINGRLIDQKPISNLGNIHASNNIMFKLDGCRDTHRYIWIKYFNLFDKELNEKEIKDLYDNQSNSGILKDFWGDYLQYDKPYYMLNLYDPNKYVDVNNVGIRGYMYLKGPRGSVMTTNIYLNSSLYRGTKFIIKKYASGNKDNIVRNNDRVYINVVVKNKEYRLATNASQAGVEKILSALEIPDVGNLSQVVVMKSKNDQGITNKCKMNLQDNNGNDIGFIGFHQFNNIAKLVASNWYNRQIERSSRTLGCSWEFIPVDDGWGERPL
# Chain of ATP-binding cassette sub-family B member 6 (Homo sapiens) (Q9NP58 whole entry, looked up): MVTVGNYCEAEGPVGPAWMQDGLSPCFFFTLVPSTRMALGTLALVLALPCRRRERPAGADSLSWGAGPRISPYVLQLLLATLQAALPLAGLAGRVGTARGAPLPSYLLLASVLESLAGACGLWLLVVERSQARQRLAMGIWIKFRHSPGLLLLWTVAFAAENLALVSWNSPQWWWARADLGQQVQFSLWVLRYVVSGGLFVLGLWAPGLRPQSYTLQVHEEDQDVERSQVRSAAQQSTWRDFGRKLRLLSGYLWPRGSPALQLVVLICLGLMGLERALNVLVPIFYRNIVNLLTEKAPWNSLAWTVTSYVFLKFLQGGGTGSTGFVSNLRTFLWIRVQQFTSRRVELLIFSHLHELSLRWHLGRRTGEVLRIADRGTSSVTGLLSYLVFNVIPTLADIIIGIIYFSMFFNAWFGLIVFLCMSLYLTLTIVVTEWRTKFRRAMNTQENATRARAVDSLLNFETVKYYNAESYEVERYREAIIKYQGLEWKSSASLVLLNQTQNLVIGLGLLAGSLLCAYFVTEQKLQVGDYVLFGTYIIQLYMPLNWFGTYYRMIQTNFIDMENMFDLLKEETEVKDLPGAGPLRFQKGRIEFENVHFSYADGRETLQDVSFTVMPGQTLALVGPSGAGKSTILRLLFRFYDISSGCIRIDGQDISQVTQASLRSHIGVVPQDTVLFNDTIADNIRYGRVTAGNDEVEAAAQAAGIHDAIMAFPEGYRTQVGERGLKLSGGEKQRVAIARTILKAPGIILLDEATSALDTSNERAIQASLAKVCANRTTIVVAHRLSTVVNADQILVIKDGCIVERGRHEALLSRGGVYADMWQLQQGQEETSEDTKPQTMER
# Chain of Beta-adrenergic receptor kinase 1 (Homo sapiens) (P25098 whole entry, looked up): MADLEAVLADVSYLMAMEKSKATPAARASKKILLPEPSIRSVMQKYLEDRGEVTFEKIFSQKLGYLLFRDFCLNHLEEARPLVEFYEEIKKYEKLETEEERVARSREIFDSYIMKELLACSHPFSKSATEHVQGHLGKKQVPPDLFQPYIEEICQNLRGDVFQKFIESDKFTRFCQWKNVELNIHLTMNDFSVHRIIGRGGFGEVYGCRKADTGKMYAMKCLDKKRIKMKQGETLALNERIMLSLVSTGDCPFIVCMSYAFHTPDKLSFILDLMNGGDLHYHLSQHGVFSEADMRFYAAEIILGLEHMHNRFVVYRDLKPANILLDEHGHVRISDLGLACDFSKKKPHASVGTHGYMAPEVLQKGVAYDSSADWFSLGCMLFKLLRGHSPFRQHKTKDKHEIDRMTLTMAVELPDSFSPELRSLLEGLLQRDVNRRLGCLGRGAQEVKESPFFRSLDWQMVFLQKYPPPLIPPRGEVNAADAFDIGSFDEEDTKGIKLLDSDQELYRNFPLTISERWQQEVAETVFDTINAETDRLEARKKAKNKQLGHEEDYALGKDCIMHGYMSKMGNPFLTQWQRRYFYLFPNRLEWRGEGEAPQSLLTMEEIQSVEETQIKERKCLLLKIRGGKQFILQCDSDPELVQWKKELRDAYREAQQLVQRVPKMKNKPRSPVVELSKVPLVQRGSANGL
smiles,measurement,setting,value
O=C1CN=C(c2ccccc2F)c2cc(Cl)ccc2N1,percent of DMSO control GFP,[1],90.9% (inactive)
same,GFP response vs DMSO,[2],147% (active)
same,percent response of DMSO control,[3],95.2% (inactive)
same,GFP response vs DMSO,[4],78.7% (inactive)
same,"GFP response, % of DMSO",[5],88% (inactive)
same,double positive events,[6],67.2%
same,vesicle binding response,[6],272% (inactive)
same,inhibition,[7],1.61% (inactive)
same,superoxide response (% of plate),[8],98.6% (inactive)
same,aptamer binding inhibition,[9],-3% (inactive)
same,response,[10],-21.4% (inactive)
same,inhibition,[11],43.2% (inactive)
same,response,[12],-7.23% (inactive)
same,binding (% of control),[13],94.8% (inactive)
same,inhibition,[14],3.7% (inactive)
same,inhibition,[15],0.4% (inactive)
same,inhibition,[16],1.5% (inactive)
same,efflux inhibition (fraction of control),[17],0.27 (inactive)
same,inhibition,[18],14% (inactive)
same,differentiation response,[19],11.5% (inactive)
CCCCN1C(=O)/C(=C\c2ccco2)C(=O)N(CCc2ccccc2)C1=O,"GTP binding, percent of control",[20],131%
CN1C(=O)N(C)C(=O)C2(Cc3c(ccc4ccccc34)N(C)C2)C1=O,"GTP binding, percent of control",[20],82.6%
CC[C@@H]1C(=O)OC[C@@H]1Cc1cncn1C,percent of DMSO control GFP,[1],89.8% (inactive)
same,GFP response vs DMSO,[2],144% (active)
same,percent response of DMSO control,[3],112% (inactive)
same,GFP response vs DMSO,[4],88% (inactive)
same,"GFP response, % of DMSO",[5],86.3% (inactive)
same,double positive events,[6],65.5% and 68.4%
same,vesicle binding response,[6],171% (inactive) and 339% (inactive)
same,inhibition,[7],13.2% (inactive) and 5.49% (inactive)
same,superoxide response (% of plate),[8],82.6% (inactive) and 106% (inactive)
same,aptamer binding inhibition,[9],7% (inactive) and 4% (inactive)
same,response,[10],1.92% (inactive) and 3.7% (inactive)
same,inhibition,[11],14.2% (inactive) and -5.27% (inactive)
same,response,[12],-2.39% (inactive) and 0.38% (inactive)
same,binding (% of control),[13],104% (inactive) and 95.6% (inactive)
same,inhibition,[14],-1.2% (inactive) and -3.1% (inactive)
same,inhibition,[15],-0.7% (inactive) and 0.7% (inactive)
same,inhibition,[16],-1.2% (inactive) and 7% (inactive)
same,efflux inhibition (fraction of control),[17],0.16 (inactive) and 0.05 (inactive)
same,inhibition,[18],3% (inactive) and 12% (inactive)
same,differentiation response,[19],14.7% (inactive) and 20.5% (inactive)
CC1(C)CC(n2[nH]c(=O)c3c2NC(=O)CSC3c2ccccc2)CCO1 (centres undefined),"GTP binding, percent of control",[20],86.2%
O=c1[nH]c(=S)[nH]c(O)c1N=Nc1cc2c(cc1[N+](=O)[O-])OCO2,"GTP binding, percent of control",[20],66.6%
COc1ccccc1CN1CCCCC1c1cccnc1 (centres undefined),percent of DMSO control GFP,[1],104% (inactive)
same,GFP response vs DMSO,[2],99.3% (inactive)
same,percent response of DMSO control,[3],106% (inactive)
same,GFP response vs DMSO,[4],97.3% (inactive)
same,"GFP response, % of DMSO",[5],107% (inactive)
same,double positive events,[6],65.8%
same,vesicle binding response,[6],217% (inactive)
same,inhibition,[7],4.73% (inactive)
same,superoxide response (% of plate),[8],98.9% (inactive)
same,aptamer binding inhibition,[9],6% (inactive)
same,response,[10],-6.83% (inactive)
same,inhibition,[11],1.86% (inactive)
same,response,[12],-0.89% (inactive)
same,binding (% of control),[13],97.1% (inactive)
same,inhibition,[14],1.4% (inactive)
same,inhibition,[15],-0.8% (inactive)
same,inhibition,[16],4% (inactive)
same,efflux inhibition (fraction of control),[17],-0.17 (inactive)
same,inhibition,[18],6% (inactive)
same,differentiation response,[19],7.09% (inactive)
O=C1CCCC2=C1C(c1cccnc1)Nc1ccccc1N2 (centres undefined),percent of DMSO control GFP,[1],105% (inactive)
same,GFP response vs DMSO,[2],95.1% (inactive)
same,percent response of DMSO control,[3],121% (inactive)
same,GFP response vs DMSO,[4],89.4% (inactive)
same,"GFP response, % of DMSO",[5],107% (inactive)
same,double positive events,[6],64.4%
same,vesicle binding response,[6],211% (inactive)
same,inhibition,[7],-5.64% (inactive)
same,superoxide response (% of plate),[8],98% (inactive)
same,aptamer binding inhibition,[9],-2% (inactive)
same,response,[10],-5.46% (inactive)
same,inhibition,[11],-4.18% (inactive)
same,response,[12],-6.46% (inactive)
same,binding (% of control),[13],99.8% (inactive)
same,inhibition,[14],0.4% (inactive)
same,inhibition,[15],-2.1% (inactive)
same,inhibition,[16],-4% (inactive)
same,efflux inhibition (fraction of control),[17],-0.07 (inactive)
same,inhibition,[18],-9% (inactive)
same,differentiation response,[19],-4.64% (inactive)
C[N+]1(C)C2CCC1CC(OC(=O)C(CO)c1ccccc1)C2 (centres undefined),percent of DMSO control GFP,[1],106% (inactive)
same,GFP response vs DMSO,[2],99.3% (inactive)
same,percent response of DMSO control,[3],112% (inactive)
same,GFP response vs DMSO,[4],88.1% (inactive)
same,"GFP response, % of DMSO",[5],105% (inactive)
same,double positive events,[6],61.8%
same,vesicle binding response,[6],233% (inactive)
same,inhibition,[7],-6.68% (inactive)
same,superoxide response (% of plate),[8],105% (inactive)
same,aptamer binding inhibition,[9],5% (inactive)
same,response,[10],-0.63% (inactive)
same,inhibition,[11],6.92% (inactive)
same,response,[12],-1.74% (inactive)
same,binding (% of control),[13],98% (inactive)
same,inhibition,[14],-5.3% (inactive)
same,inhibition,[15],-0.6% (inactive)
same,inhibition,[16],2.6% (inactive)
same,efflux inhibition (fraction of control),[17],0.05 (inactive)
same,inhibition,[18],-4% (inactive)
same,differentiation response,[19],-6.6% (inactive)
CN1C2CCC1CC(OC(=O)CCN1CCCC1)C2 (centres undefined),percent of DMSO control GFP,[1],105% (inactive)
same,GFP response vs DMSO,[2],105% (inactive)
same,percent response of DMSO control,[3],107% (inactive)
same,GFP response vs DMSO,[4],115% (inactive)
same,"GFP response, % of DMSO",[5],113% (inactive)
same,double positive events,[6],61.6%
same,vesicle binding response,[6],194% (inactive)
same,inhibition,[7],8.25% (inactive)
same,superoxide response (% of plate),[8],98.4% (inactive)
same,aptamer binding inhibition,[9],4% (inactive)
same,response,[10],-8.97% (inactive)
same,inhibition,[11],33.9% (inactive)
same,response,[12],-1.35% (inactive)
same,binding (% of control),[13],107% (inactive)
same,inhibition,[14],3.2% (inactive)
same,inhibition,[15],1.3% (inactive)
same,inhibition,[16],1.5% (inactive)
same,efflux inhibition (fraction of control),[17],0.08 (inactive)
same,inhibition,[18],0% (inactive)
same,differentiation response,[19],-0.06% (inactive)
